Pf growth 96h = P. falciparum growth inhibition at 96 hours | Potency, µM (highest dose often 28.7 µM), without a hit: at the top dose activity change, negative = inhibition, actives largely listed as inhibitors | 320,000 compounds, 6.9% hits | P. falciparum luciferase reporter growth, 96 h | AID 504834; further: potency means the concentration at half of the fitted maximal effect; on the % scale 0 is the no-effect control and ±100 the full control effect
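Luminescence readout: decreased luciferase signal marks inhibited growth of reporter-expressing P. falciparum in infected red cells (2% hematocrit, 0.05% parasitemia final), exposed to compound two generations (96 h, 37 C, 5% CO2).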
Pf growth 48h = P. falciparum growth inhibition at 48 hours (one generation); P. falciparum luciferase growth in erythrocytes, 48 h; Potency, µM (doses to about 28.7 µM), without a hit: top-dose activity change, negative = inhibition, most hits filed as inhibitors; 310,000 compounds, 5.9% hits; further: potency means the concentration at half of the fitted maximal effect; on the % scale 0 is the no-effect control and ±100 the full control effect
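Firefly luciferase activity from engineered P. falciparum reports growth; inhibitors lower the luminescent signal. Cultures contained 2% hematocrit erythrocytes at 0.1% final parasitemia.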
LmPK inhibitor = LmPK (Leishmania mexicana) enzyme inhibition | Q27686 | purified LmPK, Kinase-Glo ATP luminescence, 1 h | Potency, µM (series often up to 57.5 µM), without a hit: at the top dose activity change, negative = inhibition, hits mostly inhibitors | 290,000 compounds, 0.37% hits | AID 1721; further: potency means the concentration at half of the fitted maximal effect; on the % scale 0 is the no-effect control and ±100 the full control effect
Target sequence (Q27686 whole entry, looked up): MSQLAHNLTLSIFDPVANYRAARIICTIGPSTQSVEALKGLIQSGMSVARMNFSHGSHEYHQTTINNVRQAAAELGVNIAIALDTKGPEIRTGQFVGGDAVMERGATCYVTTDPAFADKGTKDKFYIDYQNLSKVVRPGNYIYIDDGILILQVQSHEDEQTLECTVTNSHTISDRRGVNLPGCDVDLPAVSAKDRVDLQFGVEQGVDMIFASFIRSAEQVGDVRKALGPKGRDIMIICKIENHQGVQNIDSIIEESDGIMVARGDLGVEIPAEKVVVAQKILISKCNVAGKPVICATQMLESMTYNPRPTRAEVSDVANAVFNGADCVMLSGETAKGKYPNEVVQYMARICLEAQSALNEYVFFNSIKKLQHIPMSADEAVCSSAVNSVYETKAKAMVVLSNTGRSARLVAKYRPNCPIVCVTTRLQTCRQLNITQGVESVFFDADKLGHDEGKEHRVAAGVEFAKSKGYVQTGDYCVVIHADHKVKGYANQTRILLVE
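Pyruvate kinase activity monitored as ATP production (luciferase luminescence). Conditions: 0.1 nM enzyme, 0.5 mM PEP, 0.1 mM ADP, 1 h, RT; normalized against uninhibited and no-enzyme wells.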
Cycloheximide cs = counter-screen hit for Shiga toxin inhibitors, cycloheximide; cell reporter, cycloheximide protein synthesis inhibition counterscreen; max response, %; 300,000 compounds, 12% hits; AID 2314; in the data active means max response mostly above about 13%, no sharp cut-off; inactive means mostly below about 14%; further: read at 38.3 µM for the half of the compounds with a filed dose; 0% is about no effect
Shiga inhibitor = blocks Shiga toxin action in Vero cells | Vero cells, Shiga toxin protein synthesis inhibition reporter | inhibition, % at 38.7 µM | 290,000 compounds, 9.2% hits; in the data active means inhibition mostly above about 28%, no sharp cut-off; inactive means mostly below about 43%; further: 0% is about no effect
Starred values were filed as active, the others as inactive; ? = inconclusive; · = no result shown; + = active, no number; [ ] = dose if it differs, or a comment. Most compounds without a hit are left out; they make up all but 22% or so of the library. Unless noted, the call rests on the fitted dose curve; in most records, active means well fitted inhibition curve with a large enough effect; inconclusive means small, poorly fitted or top-dose-only effect, or another doubt; inactive means no such curve, though single readings can be large or run the other way.

SMILES	Pf growth 96h	Pf growth 48h	LmPK inhibitor	Cycloheximide cs	Shiga inhibitor
CC(=O)Nc1ccc(NC(=O)c2cc(-c3cc(C)cc(C)c3O)n[nH]2)cc1	?	12µM*	-4%	23*	32
CCCOc1cccc(C(=O)Nc2ccc(CN3CCOCC3)cc2)c1	?	-6%	1%	-1	5
Cc1nn(C2CCS(=O)(=O)C2)c2nc(C3CC3)cc(C(=O)Nc3ccc(C(N)=O)cc3)c12 (centres undefined)	?	-14%	·	·	·
COCCOC(=O)C1=C(C)N=C2SCCC(=O)N2C1c1ccc(OC(=O)c2ccco2)cc1 (centres undefined)	3%	·	7%	-3	-12
O=c1[nH]ncc2c3ccccc3n(Cc3cccc(Cl)c3)c12	24%	?	-1%	-1	-10
CCN(CC)C(=O)CSc1nc2sc3c(c2c(=O)n1CCCOC)CCC3	0%	?	6%	-2	·
Cc1nn(-c2ccccc2)c(C)c1/C=N/Nc1nc2ccccc2[nH]1	?	0.59µM*	?	82*	149*
CC1=CC(=O)N(c2ccn(C)n2)C1=O	?	?	-1%	9	-1
CC(=O)N1CCN(C(=O)COC(=O)CNC(=O)c2ccc(C)cc2)CC1	-15%	-10%	·	·	·
CCOC(=O)C1CCCN(C2=NC(=O)/C(=C/c3ccc(O)c(OC)c3)S2)C1 (centres undefined)	?	-6%[0.00184 µM]	0%	14*	30
Oc1cc(Cc2ccccc2)cnc1CN1CCCCC1	-25%	0.93µM*	10%	7	18
CC(C)CN1CCC(=O)N(C(CSc2ccc(Br)cc2)c2ccccc2)CC1 (centres undefined)	·	·	·	32	25
Cc1ccc(S(=O)(=O)N2CCN(C(=O)N(C)C)CC2)cc1C	·	-8%	-14%	-4	-2
c1ccc2c(c1)ccc1nnc(-c3ccc4c(c3)OCO4)n12	37%	-7%	0%	12*	+
CC[n+]1c(/C=C(\C)Nc2ccccc2)sc2ccccc21	-18%	5.2µM*	1%	-1	-13
COc1ccc(Cl)cc1NC(=O)c1sc2nc(C)nc(N3CCOCC3)c2c1C	?	-6%	9%	-1	4
CC(=O)c1cccc(NC(=O)/C=C/c2ccc([N+](=O)[O-])s2)c1	?	-6%	-4%	33*	96*
CC1Sc2ccc(S(=O)(=O)N3CCN(c4ccccc4)CC3)cc2NC1=O (centres undefined)	?	-10%	-4%	-2	-8
COc1ccc(N2CCn3c2nc2c3c(=O)n(CCCc3ccccc3)c(=O)n2C)c(OC)c1	?	?	2%	-3	10
O=C(CSc1nnc(Nc2ccccc2)s1)NN1C(=O)NC2(CCCCC2)C1=O	-10%	13%	-4%	-2	9
COc1cc(SC)ccc1C(=O)N1CC(C)OC(C)C1 (centres undefined)	-3%	1.7µM*	-7%	-1	12
S=C(Nc1ccc(Br)cc1)NC1CCCC1	4%	?	1%	42*	63*
CCOCCc1c(O)nc(SCCOc2ccc(C)c(C)c2)[nH]c1=O	-4%	19%	-4%	-1	-15
CN1CCc2c(C#N)c(N3CCOCC3)nc(NCC3CCCO3)c2C1 (centres undefined)	?	?	-1%	1	8
Cc1sc(=NC(=O)c2ccco2)n(C)c1-c1ccccc1	122%	168%	-13%	40*	52*
SMILES	Pf growth 96h	Pf growth 48h	LmPK inhibitor	Cycloheximide cs	Shiga inhibitor
COc1ccc(NC(=O)CC2C(=O)Nc3ccccc3N2CC(=O)N2CCCC2)cc1 (centres undefined)	?	-28%	·	·	·
COc1ccc(C(=O)NNC(=O)C2CCCO2)cc1 (centres undefined)	38%	2%	5%	-2	-2
Cc1ccc(N/N=C2\CS(=O)(=O)N(C)c3ccsc32)cc1	?	?	2%	51*	66*
Cn1c(=NC(=O)c2ccco2)sc2ccccc21	116%	63%	?	32*	53*
C=CCOc1ccc(CNn2c(C)n[nH]c2=S)cc1OC	-10%	32%	3%	28*	55*
O=C1c2ccccc2C(=O)N1CCCc1c[nH]c2ccc(Cl)cc12	37%	30%	4%	14*	-8
CCOCCCN1CN(Cc2ccccc2)CNC1=S	?	4%	-1%	-2	-11
COc1ccc(NC(=O)COC(=O)C2CC2)cc1S(=O)(=O)N1CCCCC1	?	13µM*	·	·	·
Cc1ccc(S(=O)(=O)N2CCN(c3nc(C)nc4sc(C)c(C)c34)CC2)cc1	-13%	23%	4%	4	-5

Screens deposited in PubChem by National Center for Advancing Translational Sciences (NCATS).
